Targets with a hit are over-represented here; the source holds about 8,800 in all. About 0.5% of all pairs of compound and target were hits. Values without a mark were called inactive.
Key:
Test in all cases: log2 fold change, soluble protein after heating vs DMSO (PISA); higher = thermal stabilisation; K562 lysate, 10 uM; active = over 0.2 and 3.5 SD of the protein, either way, in both replicates (recomputed)
erlotinib = compound: C#Cc1cccc(Nc2ncnc3cc(OCCOC)c(OCCOC)cc23)c1 [erlotinib]
In short: (§1)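 K562 pellets were dounce-homogenised in PBS pH 7.4 containing 1 mM MgCl2, and the crude extract, at 1 mg/mL protein, was exposed to 10 μM compound for 30 min. Aliquots were heated for 3 min across 48°C-58°C, pooled, brought to 0.5% NP-40 at 4°C and spun at 21,000xg for 90 min, with the supernatant taken as soluble protein. TMTpro 16plex LC-MS/MS with equalised channel sums quantified that protein. Values are log-two fold changes in thermal stability relative to solvent controls, taken from duplicates.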

[1] = compound: C/C(=N\NC(=O)C1=CC(=CC=C1)S(=O)(=O)N2CCOCC2)/C3=C(C=CC(=C3)Cl)O
In short: as §1

[2] = compound: C1=CC(=CC=C1C2=NC3=C(N2)C=C(C=C3)C(=O)N)OC4=CC=C(C=C4)Cl
In short: as §1

[3] = compound: C1=CC2=C(C=CC(=C2)/C=C\3/C(=O)NC(=NCC4=CC=CS4)S3)N=C1
In short: as §1

[4] = compound: C1=CC2=NC=CN=C2C=C1/C=C/3\C(=O)NC(=O)S3
In short: as §1

[5] = compound: C1=CC=C(C=C1)C2=NC(=C(N2)C3=CC=NC=C3)C4=CC(=C(C=C4)Cl)O
In short: as §1

[6] = compound: C1=CC=C2C(=C1)C3=NNC4=CC=CC(=C43)C2=O
In short: as §1

[7] = compound: C1CCN(C1)C(=O)NC2=CC=CC(=C2)NC3=NC=C(C(=N3)NCCC4=CN=CN4)Br
In short: as §1

[8] = compound: C1CN(CCC1(CC2=CC=C(C=C2)Cl)N)C3=NC=NC4=C3C=CN4
In short: as §1

IRAK-1-4 Inhibitor I = compound: C1COCCN1CCN2C3=CC=CC=C3N=C2NC(=O)C4=CC(=CC=C4)[N+](=O)[O-] [IRAK-1-4 Inhibitor I]
In short: as §1

UniProt O95239, sequence (O95239 whole entry, looked up): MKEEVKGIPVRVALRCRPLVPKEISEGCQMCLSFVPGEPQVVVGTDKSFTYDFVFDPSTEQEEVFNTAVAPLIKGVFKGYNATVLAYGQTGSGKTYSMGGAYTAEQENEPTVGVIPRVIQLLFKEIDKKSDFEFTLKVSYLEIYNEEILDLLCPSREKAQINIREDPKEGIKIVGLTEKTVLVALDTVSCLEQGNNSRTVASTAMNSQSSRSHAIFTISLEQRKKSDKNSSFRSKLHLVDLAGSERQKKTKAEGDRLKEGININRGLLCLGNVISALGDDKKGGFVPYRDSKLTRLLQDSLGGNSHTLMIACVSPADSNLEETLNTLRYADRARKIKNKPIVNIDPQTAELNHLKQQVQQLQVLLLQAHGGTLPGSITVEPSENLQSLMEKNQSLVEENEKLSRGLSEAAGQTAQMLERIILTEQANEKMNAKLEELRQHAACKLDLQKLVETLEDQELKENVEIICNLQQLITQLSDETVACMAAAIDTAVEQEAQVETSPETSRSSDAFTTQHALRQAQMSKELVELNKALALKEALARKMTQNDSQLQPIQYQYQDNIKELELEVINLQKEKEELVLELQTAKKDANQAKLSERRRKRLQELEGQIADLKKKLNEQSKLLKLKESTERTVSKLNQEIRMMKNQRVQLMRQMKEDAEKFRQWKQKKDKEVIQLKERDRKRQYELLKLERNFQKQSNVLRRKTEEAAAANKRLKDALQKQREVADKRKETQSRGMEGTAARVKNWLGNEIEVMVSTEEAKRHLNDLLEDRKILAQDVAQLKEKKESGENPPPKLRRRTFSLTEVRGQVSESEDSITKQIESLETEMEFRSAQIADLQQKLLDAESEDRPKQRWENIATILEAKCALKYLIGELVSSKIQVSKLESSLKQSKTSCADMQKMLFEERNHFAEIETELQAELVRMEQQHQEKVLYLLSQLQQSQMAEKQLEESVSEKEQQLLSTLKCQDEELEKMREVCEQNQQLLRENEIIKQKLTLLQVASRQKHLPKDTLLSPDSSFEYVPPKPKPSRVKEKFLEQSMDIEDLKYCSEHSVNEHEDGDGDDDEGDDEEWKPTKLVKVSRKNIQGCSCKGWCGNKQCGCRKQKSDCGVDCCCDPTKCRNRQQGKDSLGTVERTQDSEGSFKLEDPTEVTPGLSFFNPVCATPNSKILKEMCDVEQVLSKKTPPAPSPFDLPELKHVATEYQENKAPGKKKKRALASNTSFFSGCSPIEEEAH
UniProt Q53G59, sequence (Q53G59 whole entry, looked up): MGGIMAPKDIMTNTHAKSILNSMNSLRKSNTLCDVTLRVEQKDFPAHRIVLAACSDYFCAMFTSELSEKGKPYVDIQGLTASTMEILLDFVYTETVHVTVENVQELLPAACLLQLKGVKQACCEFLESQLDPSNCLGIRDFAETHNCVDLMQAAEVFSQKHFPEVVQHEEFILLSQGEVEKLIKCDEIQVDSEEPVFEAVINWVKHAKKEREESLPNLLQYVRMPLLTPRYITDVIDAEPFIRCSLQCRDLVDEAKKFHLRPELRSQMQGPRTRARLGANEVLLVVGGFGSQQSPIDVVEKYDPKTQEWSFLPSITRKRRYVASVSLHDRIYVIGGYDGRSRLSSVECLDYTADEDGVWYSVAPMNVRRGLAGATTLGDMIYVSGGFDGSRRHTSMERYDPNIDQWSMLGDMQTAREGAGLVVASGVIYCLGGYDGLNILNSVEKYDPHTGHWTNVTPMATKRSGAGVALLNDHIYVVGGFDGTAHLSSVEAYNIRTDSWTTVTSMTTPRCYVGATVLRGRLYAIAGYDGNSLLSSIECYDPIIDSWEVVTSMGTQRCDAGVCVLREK
UniProt Q9Y4K4, sequence (Q9Y4K4 whole entry, looked up): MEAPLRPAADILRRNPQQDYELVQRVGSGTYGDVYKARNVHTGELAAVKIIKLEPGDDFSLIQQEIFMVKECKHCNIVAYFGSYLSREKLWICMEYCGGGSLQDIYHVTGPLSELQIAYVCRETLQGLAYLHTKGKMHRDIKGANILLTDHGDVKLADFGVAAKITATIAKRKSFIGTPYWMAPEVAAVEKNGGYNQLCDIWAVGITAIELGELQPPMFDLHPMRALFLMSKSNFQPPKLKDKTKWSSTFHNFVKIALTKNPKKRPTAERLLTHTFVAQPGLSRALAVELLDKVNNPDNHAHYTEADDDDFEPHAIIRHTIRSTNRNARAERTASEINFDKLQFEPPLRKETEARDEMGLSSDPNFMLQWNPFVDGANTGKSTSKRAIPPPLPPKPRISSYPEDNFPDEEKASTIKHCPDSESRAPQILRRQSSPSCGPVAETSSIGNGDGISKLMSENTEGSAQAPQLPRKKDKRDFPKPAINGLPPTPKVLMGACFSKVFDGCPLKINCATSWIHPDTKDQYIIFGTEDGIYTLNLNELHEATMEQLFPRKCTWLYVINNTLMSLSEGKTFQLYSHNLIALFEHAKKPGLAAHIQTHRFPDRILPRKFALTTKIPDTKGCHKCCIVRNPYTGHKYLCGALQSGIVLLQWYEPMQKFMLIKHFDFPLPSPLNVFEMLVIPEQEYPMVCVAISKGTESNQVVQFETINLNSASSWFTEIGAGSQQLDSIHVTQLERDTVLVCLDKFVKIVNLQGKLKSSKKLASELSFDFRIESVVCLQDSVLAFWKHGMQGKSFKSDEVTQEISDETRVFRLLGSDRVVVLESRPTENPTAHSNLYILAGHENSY
UniProt Q9P2J5, sequence (Q9P2J5 whole entry, looked up): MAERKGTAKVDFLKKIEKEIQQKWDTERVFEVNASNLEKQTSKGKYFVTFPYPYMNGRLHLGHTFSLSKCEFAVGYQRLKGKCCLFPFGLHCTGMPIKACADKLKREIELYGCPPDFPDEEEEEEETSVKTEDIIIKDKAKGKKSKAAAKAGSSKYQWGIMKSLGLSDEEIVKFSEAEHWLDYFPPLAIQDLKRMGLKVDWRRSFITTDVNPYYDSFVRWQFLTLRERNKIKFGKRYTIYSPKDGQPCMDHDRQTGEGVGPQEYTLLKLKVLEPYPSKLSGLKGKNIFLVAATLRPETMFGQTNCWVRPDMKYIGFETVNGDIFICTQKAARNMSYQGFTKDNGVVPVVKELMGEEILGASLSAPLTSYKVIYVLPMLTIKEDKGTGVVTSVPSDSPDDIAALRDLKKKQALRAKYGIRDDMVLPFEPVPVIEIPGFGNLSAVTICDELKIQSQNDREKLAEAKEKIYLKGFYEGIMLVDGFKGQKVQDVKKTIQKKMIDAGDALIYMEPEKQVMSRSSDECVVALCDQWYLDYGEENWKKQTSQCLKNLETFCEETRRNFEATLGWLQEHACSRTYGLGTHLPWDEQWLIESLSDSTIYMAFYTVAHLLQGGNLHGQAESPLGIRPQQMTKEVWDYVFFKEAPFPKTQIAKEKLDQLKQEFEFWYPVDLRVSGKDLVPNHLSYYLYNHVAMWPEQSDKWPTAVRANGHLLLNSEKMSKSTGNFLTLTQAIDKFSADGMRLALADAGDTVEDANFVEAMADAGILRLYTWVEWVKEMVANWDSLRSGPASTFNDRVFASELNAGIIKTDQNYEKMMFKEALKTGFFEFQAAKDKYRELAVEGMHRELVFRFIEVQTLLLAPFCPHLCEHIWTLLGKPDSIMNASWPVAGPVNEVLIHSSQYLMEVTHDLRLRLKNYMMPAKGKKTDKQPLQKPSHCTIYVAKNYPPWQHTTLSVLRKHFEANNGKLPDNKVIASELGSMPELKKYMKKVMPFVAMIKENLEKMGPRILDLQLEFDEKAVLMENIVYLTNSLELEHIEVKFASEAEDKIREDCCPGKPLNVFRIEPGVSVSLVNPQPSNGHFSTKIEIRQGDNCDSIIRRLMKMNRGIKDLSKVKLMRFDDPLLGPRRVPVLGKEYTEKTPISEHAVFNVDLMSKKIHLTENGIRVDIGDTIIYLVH
UniProt Q13164, sequence (Q13164 whole entry, looked up): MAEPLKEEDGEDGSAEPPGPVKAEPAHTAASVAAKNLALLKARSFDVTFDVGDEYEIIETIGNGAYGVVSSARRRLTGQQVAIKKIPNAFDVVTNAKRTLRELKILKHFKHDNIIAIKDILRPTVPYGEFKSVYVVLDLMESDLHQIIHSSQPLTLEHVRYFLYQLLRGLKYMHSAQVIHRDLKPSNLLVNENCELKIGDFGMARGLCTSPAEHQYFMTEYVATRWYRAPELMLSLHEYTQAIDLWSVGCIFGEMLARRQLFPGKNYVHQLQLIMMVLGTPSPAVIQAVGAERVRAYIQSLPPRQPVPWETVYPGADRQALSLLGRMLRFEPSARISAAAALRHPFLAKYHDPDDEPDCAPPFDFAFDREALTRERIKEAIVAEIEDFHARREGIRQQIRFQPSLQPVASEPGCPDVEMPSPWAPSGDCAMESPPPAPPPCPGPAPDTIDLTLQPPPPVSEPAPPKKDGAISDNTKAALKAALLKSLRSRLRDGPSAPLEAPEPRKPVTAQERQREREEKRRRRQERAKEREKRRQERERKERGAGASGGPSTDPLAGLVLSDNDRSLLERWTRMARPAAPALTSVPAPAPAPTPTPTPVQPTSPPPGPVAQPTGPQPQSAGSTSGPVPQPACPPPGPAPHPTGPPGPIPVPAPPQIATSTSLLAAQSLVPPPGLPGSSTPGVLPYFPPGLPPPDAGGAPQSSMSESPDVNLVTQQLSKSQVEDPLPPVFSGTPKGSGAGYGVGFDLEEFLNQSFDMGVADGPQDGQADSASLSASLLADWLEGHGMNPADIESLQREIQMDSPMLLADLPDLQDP
UniProt P14174, sequence (P14174 whole entry, looked up): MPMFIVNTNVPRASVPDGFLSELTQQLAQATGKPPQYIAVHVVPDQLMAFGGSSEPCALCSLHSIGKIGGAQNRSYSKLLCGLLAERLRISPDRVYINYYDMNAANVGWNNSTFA

| Target | log2 fold change (erlotinib) | log2 fold change [1] | log2 fold change [2] | log2 fold change [3] | log2 fold change [4] | log2 fold change [5] | log2 fold change [6] | log2 fold change [7] | log2 fold change [8] | log2 fold change (IRAK-1-4 Inhibitor I) |
| --- | --- | --- | --- | --- | --- | --- | --- | --- | --- | --- |
| MPP5 (UniProt Q8N3R9) | 0.039 | -0.009 | 0.027 | -0.016 | 0.038 | 0.01 | -0.038 | -0.028 | -0.013 | 0.085 |
| KIF4A (UniProt O95239) | 0.015 | -0.022 | -0.042 | 0.02 | 0.022 | 0.014 | -0.033 | -0.026 | 0.031 | -0.01 |
| LAS1L (UniProt Q9Y4W2) | 0.053 | -0.011 | -0.003 | -0.018 | 0.022 | 0.007 | 0.028 | -0.004 | -0.027 | -0.002 |
| L3HYPDH (UniProt Q96EM0) | -0.004 | 0.057 | 0.028 | -0.027 | 0.033 | -0.03 | -0.048 | 0 | 0.038 | 0.029 |
| KLHL12 isoform 2 (UniProt Q53G59) | -0.051 | 0.021 | 0.004 | 0.053 | 0.165 | -0.134 | 0.04 |  |  | 0.046 |
| LYAR (UniProt Q9NX58) | -0.007 | -0.004 | 0 | -0.007 | -0.011 | 0.046 | 0.018 | 0.007 | -0.003 | -0.018 |
| KSR1 (UniProt Q8IVT5) | 0.011 | -0.099 | -0.038 | 0.058 | 0.022 | 0.059 | -0.078 | 0.015 | -0.037 | -0.008 |
| MARK3 (UniProt P27448) | 0.089 | -0.074 | -0.007 | 0.07 | -0.051 | 0.016 | -0.218 | -0.213 | -0.023 | -0.035 |
| MAPK14 isoform 2 (UniProt Q16539) | -0.004 | 0.011 | -0.049 | 0.016 | 0.017 | 0.633 | -0.045 | -0.02 | 0.059 | -0.015 |
| MLXIP (UniProt Q9HAP2) | 0.011 | 0.003 | 0.027 | 0.01 | -0.017 | 0.04 | -0.011 | -0.025 | -0.01 | 0.003 |
| MANEA (UniProt Q5SRI9) | -0.079 | -0.119 | 0.076 | 0.089 | 0.027 | 0.118 | -0.092 | -0.014 | 0.016 | 0.041 |
| MOSPD2 (UniProt Q8NHP6) | -0.049 | 0.152 | 0 | 0.072 | 0.027 | -0.015 | 0.157 | -0.062 | -0.023 | 0.057 |
| MOCS1 isoform 8 (UniProt Q9NZB8) | -0.055 | -0.002 | 0.074 | 0.058 | -0.008 | 0.026 | 0 | -0.056 | 0.183 | 0.02 |
| MRPL35 (UniProt Q9NZE8) | -0.005 | -0.237 | -0.025 | 0.296 (active) | 0.012 | -0.011 | -0.133 |  |  | -0.041 |
| KLC1 isoform 6 (UniProt Q07866) | -0.02 | -0.023 | 0.002 | 0 | -0.033 | 0.002 | -0.007 | -0.027 | -0.01 | 0.011 |
| MAPK1 (UniProt P28482) | -0.021 | -0.017 | 0.001 | 0.001 | -0.016 | -0.003 | 0.065 | 0.017 | 0.009 | -0.009 |

| Target | log2 fold change (erlotinib) | log2 fold change [1] | log2 fold change [2] | log2 fold change [3] | log2 fold change [4] | log2 fold change [5] | log2 fold change [6] | log2 fold change [7] | log2 fold change [8] | log2 fold change (IRAK-1-4 Inhibitor I) |
| --- | --- | --- | --- | --- | --- | --- | --- | --- | --- | --- |
| MRPL19 (UniProt P49406) | 0.02 | 0.079 | -0.041 | -0.003 | -0.007 | -0.032 | -0.019 | -0.014 | 0.005 | 0 |
| MAP2K5 (UniProt Q13163) | 0.16 | 0.153 | -0.024 | 0.142 | -0.097 | -0.015 | 0.06 | -0.007 | -0.024 | 0.144 |
| MAPK14 (UniProt Q16539) | 0.044 | 0.038 | -0.1 | -0.05 | -0.012 | 0.82 (active) | 0.081 | -0.076 | 0.015 | 0.013 |
| MAP2K1 (UniProt Q02750) | 0.016 | 0.04 | -0.026 | -0.02 | -0.012 | -0.006 | 0.188 | 0.105 | 0.077 | 0.011 |
| MAP4K5 (UniProt Q9Y4K4) | 0.032 | -0.169 | -0.025 | -0.019 | -0.002 | 0.039 |  | 0.089 | -0.04 | -0.001 |
| LPCAT1 (UniProt Q8NF37) | 0.056 | -0.052 | -0.057 | 0.054 | 0.062 | -0.09 | -0.014 | -0.007 | -0.025 | 0.04 |
| LARS (UniProt Q9P2J5) | 0.021 | 0.05 | -0.024 | 0.024 | 0.013 | 0.016 | -0.026 | -0.012 | -0.002 | -0.032 |
| MIF (UniProt P14174) | 0.006 | 0.003 | -0.021 | -0.045 | -0.007 | -0.009 | 0.047 | -0.023 | 0.032 | 0.058 |
| MPI (UniProt P34949) | 0.02 | 0.045 | 0.046 | -0.018 | -0.014 | 0.022 | -0.02 | -0.003 | 0.038 | 0.035 |
| MED17 (UniProt Q9NVC6) | -0.017 | 0.062 | 0.019 | 0.065 | -0.017 | 0.014 | -0.055 | -0.007 | -0.03 | -0.012 |
| MAPK9 (UniProt P45984) | -0.001 | 0.017 | -0.018 | -0.015 | 0.014 | 0.068 | 0.393 (active) | 0.061 | -0.032 | -0.014 |
| MAPK7 (UniProt Q13164) | -0.1 |  | 0.012 |  |  |  |  | -0.057 | 0.032 |  |
| LRRC7 (UniProt Q96NW7) |  | 0.042 |  | -0.493 (active) | -0.108 | 0.065 | 0.038 | 0.02 | 0.067 | 0.048 |
| MRPL30 isoform 2 (UniProt Q8TCC3) | -0.004 |  | -0.01 |  | -0.037 | -0.03 |  | 0.067 | 0.015 | 0.015 |
| MAN2B2 (UniProt Q9Y2E5) | 0.006 |  | -0.019 |  | -0.003 | -0.035 |  | -0.01 | 0.045 | 0.009 |

Source: the supplement of paper PMC10849652
